Laboratory results: PubChem BioAssay AID2289 (National Center for Advancing Translational Sciences (NCATS), 2010)
In all, about 340,000 compounds went through this assay and about 3,300 (0.97%) were called active. About 9% were inconclusive and are not listed. Calls come from the whole dose curve; as a rule, active = well fitted inhibition curve with a large enough effect; inconclusive = small, poorly fitted or top-dose-only effect, or effect the other way; inactive = flat fitted curve, though single readings scatter. This is one part of the list.

Experiment: qHTS Assay for Modulators of miRNAs and/or Inhibitors of miR-21; note: nearly all actives have a fitted effect of over 55% in size
Details: HeLa miR-21-FLuc reporter, luciferase luminescence, 48 h; actives lower the signal
In short: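 HeLa cells endogenously expressing miR-21, stably carrying CMV-driven firefly luciferase with a downstream miR-21 binding site, 2000 cells/well. Titrations up to approximately 40 uM, 48 hours; luciferase luminescence read.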
Potency is the fitted concentration of half-maximal effect.

Potency, active:
Nc1ccc2oc3ccc(N)cc3c(=O)c2c1 3.69 µM
Cc1nn(-c2ccccc2)c(Cl)c1/C=N/NC(=O)c1ccco1 3.29 µM
O=C(OCc1ccccc1F)c1ccc2c(c1)OCCO2 18.5 µM
O=C(O)c1ccc(-c2nc(-c3ccc(Cl)cc3)cs2)cc1 0.414 µM
Cc1ccc(N=C2NC(=O)/C(=C\c3cccs3)S2)cc1C 10.4 µM
c1ccc2c(c1)CCN(C1=Nc3cccc4cccc1c34)C2 18.5 µM
CCn1c(-c2ccc(F)cc2)cnc1SCC(=O)N1CCc2ccccc21 11.7 µM
CCN(CC)CCCNC(=S)Nc1ccc(Br)cc1 2.93 µM
c1cn2c(NC3CCCC3)c(-c3ccc(N4CCOCC4)cc3)nc2cn1 6.56 µM
O=C(O)c1cccc(N/N=C/c2cc(Br)cc(Br)c2O)c1 5.21 µM
CC(=O)Nc1ccccc1C(=O)C(=O)Nc1ccc(C)c(F)c1 2.33 µM
COc1ccc(-c2coc3cc(O)ccc3c2=O)cc1OC 13.1 µM
CC1CCN(C(=O)CSc2nc3ccccc3[nH]2)CC1 2.93 µM
CSc1ccc(/C=N/Nc2cccc(C(=O)O)c2)cc1 0.147 µM
Cc1nn(-c2ccccc2)c(Cl)c1/C=N/NC(N)=O 16.5 µM
CCOC(=O)C1CCCN(c2ncnc3c2oc2ccccc23)C1 (centres undefined) 16.5 µM
Cc1ccc2nc(-c3ccc(NC(=O)CN(C)S(=O)(=O)c4ccccc4)cc3)sc2c1 0.369 µM
NS(=O)(=O)c1ccccc1NC(=O)c1c(O)c2ccccc2[nH]c1=O 0.736 µM
CN(C(=O)c1ccco1)c1nnc(C23CC4CC(CC(C4)C2)C3)s1 8.26 µM
Cc1nccc(-c2cc(-c3ccc(Cl)cc3Cl)no2)n1 2.33 µM
COc1cccc(/C=C(/CC(=O)Nc2ccc(N3CCOCC3)cc2)c2nc3ccccc3s2)c1 16.5 µM
COC(=O)c1cc2c(s1)-c1ccc(OC)cc1CC2 6.56 µM
COc1ccc(CCN2CCCC(CN(C)C(=O)c3ccoc3)C2)cc1 (centres undefined) 6.56 µM
Cc1cccc(NC(=O)C2Cc3ccccc3O/C2=N\O)c1 (centres undefined) 14.7 µM
CCOC(=O)c1c(N)sc(C(=O)OCCOC)c1C 18.5 µM
Cc1ccsc1C(=O)NNC(=O)C1CC=CCC1C(=O)O (centres undefined) 4.65 µM
CC1CC1c1ccc(/C=C(\C#N)C(=O)Nc2ccccc2Cl)o1 (centres undefined) 14.7 µM
Cc1cc(C(=O)CSc2ccc(F)cc2)cc(C)c1O 9.27 µM
NC(=O)c1cnn(-c2cc(Oc3ccccc3)ncn2)c1N 2.07 µM
C/C(=N/Nc1ccc(C(=O)O)cc1)c1ccc(O)c(O)c1O 18.5 µM
Clc1ccc(-c2csc(N3CCOCC3)n2)cc1 3.29 µM
COc1cccc(/C=N/NC(=O)NC2CCCCC2)c1O 4.14 µM
COc1ccccc1OCCCOc1ccc([N+](=O)[O-])cc1Cl 7.36 µM
FC(F)(F)c1cc(Cl)c2nc(-c3ccccc3)cn2c1 0.369 µM
COc1ccc(/C=N/Nc2ccc(C(=O)O)cc2)cc1Br 0.104 µM
Cc1cc(C(=O)Nc2ccc3ccccc3c2)oc1C 0.293 µM
CCN1CCN(c2ccc(NC(=O)c3ccco3)cc2Cl)CC1 8.26 µM
Cc1ccc(C(=O)Cn2nnc3ccccc32)cc1C 1.31 µM
O=C1c2ccccc2C(=O)c2cc(NC(=O)C3CC3)ccc21 0.736 µM
CCc1nc(NC(C)(C)C)c2cnn(-c3ccccc3)c2n1 7.36 µM
O=C(Nc1ccc2c(c1)CCC2)c1cccc(F)c1 4.14 µM
COc1cc(/C=N/O)ccc1OCc1ccc([N+](=O)[O-])cc1 3.29 µM
CCCCn1cnc2c(oc3ccccc32)c1=O 13.1 µM
O=C(O)c1cc(N/N=C/C=C/c2ccccc2)ccc1Cl 0.826 µM
COc1cccc2cc(CC(=O)c3ccc(C)cc3C)c(=O)oc12 11.7 µM
N#Cc1ccccc1NC(=O)c1cccc(COc2ccc(Cl)cc2Cl)c1 1.65 µM
COc1cc2c(cc1OC)CN(c1ncccc1[N+](=O)[O-])CC2 18.5 µM
Cc1cccc(C)c1NC(=O)/C(C#N)=C/c1ccc(-c2ccc(C(=O)O)cc2)o1 2.07 µM
CCOC(=O)c1c(C)[nH]c(N=Nc2ccccc2)c1C 7.36 µM
O=C(CSc1ncnc2ccccc12)c1ccc2c(c1)OCCO2 2.07 µM
Cc1ccccc1Nc1c(-c2ccc(N3CCOCC3)cc2)nc2cnccn12 4.65 µM
COc1ccc(Cn2c(SCC#N)nc3ccc(N4CCOCC4)cc3c2=O)cc1 6.56 µM
Cc1occc1C(=O)NN=C1C2CC3CC(C2)CC1C3 1.31 µM
Clc1ccccc1SCc1nc2ccccc2[nH]1 7.36 µM
Cc1cccc(C(=O)Nc2sc3c(c2C#N)CCCCC3)c1 0.261 µM
O=C(Nc1cc2c(cc1Cl)OCCO2)c1ccco1 6.56 µM
COc1ccc(-c2nnc(SCC(=O)Nc3cccc(F)c3)s2)cc1 13.1 µM
COc1ccc(-c2c(C)c3ccc(O)cc3oc2=O)cc1 9.27 µM
CCc1ccc(OCC(=O)N2CCc3ccccc32)cc1 4.65 µM
Cc1cc(C(=O)NNC(=S)Nc2ccccc2C)cs1 1.65 µM
Cc1cc(N/N=C/c2ccncc2)nc2ccccc12 5.85 µM
COc1ccc(C2Nc3ccccc3C(=O)N2c2ccc(C)cc2)cc1Cn1nnc2ccccc21 (centres undefined) 6.56 µM
O=C(CC1Sc2ccccc2NC1=O)c1ccc(Br)cc1 (centres undefined) 8.26 µM
O=[N+]([O-])c1ccccc1/C=C/c1ccc2ccccc2n1 1.31 µM
